The subject of the assay is CLZ3 (HCA2 human fibroblast dual HR-NHEJ reporter). Kind of assay: NHEJ repair efficiency (GFP+ cells) relative to control (log10 fold); higher = more non-homologous end joining. The conditions noted are these: 5 µM; doxycycline 0.5 ug/mL.
Take `COc1cc(-c2coc3cc4c(c(OC)c3c2=O)OCO4)cc(OC)c1OC` [Irisflorentin]: the “NHEJ repair efficiency (log10)” value was -0.0524.

Turning to `C[C@@H]1O[C@@H](O[C@H]2[C@H](O[C@H]3CC[C@@]4(C)[C@@H](CC[C@]5(C)[C@@H]4CC=C4[C@@H]6CC(C)(C)CC[C@]6(C(=O)O[C@@H]6O[C@H](CO[C@@H]7O[C@H](CO)[C@@H](O)[C@H](O)[C@H]7O)[C@@H](O)[C@H](O)[C@H]6O)CC[C@]45C)[C@]3(C)CO)OC[C@H](O)[C@@H]2O)[C@H](O)[C@H](O[C@@H]2O[C@H](CO)[C@@H](O)[C@H](O)[C@H]2O)[C@H]1O` [Macranthoidin A], the “NHEJ repair efficiency (log10)” value is -0.155. In the case of `C[C@@H]1O[C@@H](O[C@H]2[C@H](O[C@H]3CC[C@@]4(C)[C@@H](CC[C@]5(C)[C@@H]4CC=C4[C@@H]6CC(C)(C)CC[C@]6(C(=O)O)CC[C@]45C)[C@]3(C)CO)OC[C@H](O)[C@@H]2O)[C@H](O)[C@H](O)[C@H]1O` [α-Hederin] it was -0.0243; in that of `COc1cc(/C=C/C(=O)CC(=O)/C=C/c2ccc(O)c(OC)c2)ccc1O` [Curcumin], 0.317. As to `COc1ccc(-c2cc(=O)c3c(O)c(OC)c(O)c(OC)c3o2)cc1` [Nevadensin], the “NHEJ repair efficiency (log10)” value is -0.111. Turning to `CC(C)=CC/C=C(\C)[C@H]1CC[C@]2(C)[C@@H]1[C@H](O)C[C@@H]1[C@@]3(C)CC[C@H](O[C@@H]4O[C@H](CO)[C@@H](O)[C@H](O)[C@H]4O[C@@H]4O[C@H](CO)[C@@H](O)[C@H](O)[C@H]4O)C(C)(C)[C@@H]3CC[C@]12C` [Ginsenoside Rg5], the “NHEJ repair efficiency (log10)” value came out at 0.0582.

For the compound `Cc1cc(O)c2c(c1)C(=O)c1cccc(O)c1C2=O` [Chrysophanol], the “NHEJ repair efficiency (log10)” value was found to be 0.0473.

Take `CC(=O)O[C@@H]1CC[C@@]2(C)[C@@H](CC[C@]3(C)[C@@H]2C(=O)C=C2[C@@H]4[C@@H](C)[C@H](C)CC[C@]4(C)CC[C@]23C)[C@@]1(C)C(=O)O` [3-Acetyl-11-Keto-Beta-Boswellic Acid]: the “NHEJ repair efficiency (log10)” value was -0.179. In the case of `O=C1c2ccccc2C(=O)c2c1cc(O)c(CO)c2O` [Lucidin] it was 0.134. The value for `COc1cc(/C=C/C(=O)O)ccc1O` [Sodium Ferulate] was -0.0171; that for `CC1OC(OC2C(C)OC(OC(=O)C34CCC(C)(C)CC3C3=CCC5C6(C)CCC(OC7OC(C(=O)O)C(OC8OC(CO)C(OC9OC(CO)C(O)C(O)C9O)C(O)C8O)C(OC8OCC(O)C(O)C8O)C7O)C(C)(C=O)C6CCC5(C)C3(C)CC4)C(OC3OCC(O)C(O)C3OC3OCC(O)C(O)C3O)C2O)C(O)C(OC2OCC(O)C(O)C2O)C1O` (stereo not given) [Gypenoside] was 0.0642. The value for `COc1ccc(-c2coc3cc(O)ccc3c2=O)cc1` [Formononetin] was -0.06. For the compound `COC(=O)C1=CO[C@@H](O[C@@H]2O[C@H](CO)[C@@H](O)[C@H](O)[C@H]2O)[C@@H]2[C@@H](C)[C@@H](O)C[C@H]12` [Loganin], the “NHEJ repair efficiency (log10)” value was 0.226. As to `COc1c(O[C@@H]2O[C@H](C(=O)O)[C@@H](O)[C@H](O)[C@H]2O)cc(O)c2c(=O)cc(-c3ccccc3)oc12` [Wogonoside], the “NHEJ repair efficiency (log10)” value is -0.0783.

With `C[C@@H]1CC[C@@]2(OC1)O[C@H]1C[C@H]3[C@@H]4CC[C@H]5C[C@@H](O)CC[C@]5(C)[C@H]4CC[C@]3(C)[C@H]1[C@@H]2C` [Tigogenin], the “NHEJ repair efficiency (log10)” value came to 0.0196. Consider `O=C(O)CC(O)(CC(=O)O)C(=O)O` [Citric Acid], for which the “NHEJ repair efficiency (log10)” value was -0.0431.

As to `CCCCCCCCCC(=O)CC(O)S(=O)(=O)O` (stereo not given) [Sodium Houttuyfonate], the “NHEJ repair efficiency (log10)” value turned out to be 0.024. The value for `COC(=O)C1=CO[C@@H](O[C@@H]2O[C@H](CO[C@@H]3O[C@H](CO)[C@@H](O)[C@H](O)[C@H]3O)[C@@H](O)[C@H](O)[C@H]2O)[C@@H]2C(CO)=CC[C@H]12` [Genipin 1-Gentiobioside] was 0.0417; that for `OC[C@H]1O[C@H](OC[C@H]2O[C@H](O[C@]3(CO)O[C@H](CO)[C@@H](O)[C@@H]3O)[C@H](O)[C@@H](O)[C@@H]2O)[C@H](O)[C@@H](O)[C@H]1O` [Raffinose] was -0.133.

`C=CC1=C(C)/C(=C/c2[nH]c(Cc3[nH]c(/C=C4\NC(=O)C(C)=C4C=C)c(C)c3CCC(=O)O)c(CCC(=O)O)c2C)NC1=O` [Bilirubin]: the “NHEJ repair efficiency (log10)” value was -0.0874. The value for `O=C1c2cccc(O)c2C(=O)c2c(O)cccc21` [1,8-Dihydroxyanthraquinone] was -0.286. Regarding `CC1(C)[C@@H](O[C@H]2O[C@H](C(=O)O)[C@@H](O)[C@H](O)[C@H]2O[C@@H]2O[C@H](C(=O)O)[C@@H](O)[C@H](O)[C@H]2O)CC[C@]2(C)[C@H]3C(=O)C=C4[C@@H]5C[C@@](C)(C(=O)O)CC[C@]5(C)CC[C@@]4(C)[C@]3(C)CC[C@@H]12` [Monoammonium glycyrrhizinate], the “NHEJ repair efficiency (log10)” value was -0.145. In the case of `NC(=O)NC1NC(=O)NC1=O` (stereo not given) [Allantoin] it was 0.029; in that of `CC=C1[C@H](O[C@@H]2O[C@H](CO)[C@@H](O)[C@H](O)[C@H]2O)OC=C(C(=O)OC)[C@H]1CC(=O)OC[C@H]1O[C@@H](OCCc2ccc(O)cc2)[C@H](O)[C@@H](O)[C@@H]1O` (stereo in doubt) [Specnuezhenide], 0.00632. In the case of `COc1ccc2[nH]cc(CCNC(C)=O)c2c1` [Melatonin] it was 0.0863; in that of `C[C@H](CCC(=O)O)[C@H]1CC[C@H]2[C@@H]3C[C@H](O)[C@@H]4C[C@H](O)CC[C@]4(C)[C@H]3CC[C@]12C` [Hyodesoxycholic acid], -0.299; in that of `COc1ccc2cc1Oc1ccc(cc1)C[C@H]1c3cc(c(OC)cc3CCN1C)Oc1c(OC)c(OC)cc3c1[C@H](C2)N(C)CC3` [Tetrandrine], 0.294. The value for `O=C1C[C@@H](c2ccc(O)cc2)Oc2cc(O)cc(O)c21` [Naringenin] was -0.176. In the case of `O=c1c(-c2ccc(O)cc2)coc2c([C@@H]3O[C@H](CO)[C@@H](O)[C@H](O)[C@H]3O)c(O)ccc12` [Puerarin], the “NHEJ repair efficiency (log10)” value worked out at 0.0163. Regarding `COC(=O)c1c2c(c3ccccc3c1O)OC(C)(C)C=C2` [Rubimaillin], the “NHEJ repair efficiency (log10)” value was 0.0202. In the case of `COc1cc(OC)c(CCC(=O)c2ccc(O)cc2)c(OC)c1` it was -0.0337; in that of `O=C1CCC[C@@H]2[C@H]3CCC[N+]4([O-])CCC[C@@H](CN12)[C@@H]34` (stereo not given in full) [Oxymatrine], 0.0707; in that of `C/C=C/c1cc(OC)c2c(c1)C(C)C(c1ccc(O)c(OC)c1)O2` (stereo not given) [Dehydrodiisoeugenol], -0.00267.

For `COc1ccc(-c2cc(=O)c3c(OC)c(OC)c(OC)c(OC)c3o2)cc1` [Tangeretin], the “NHEJ repair efficiency (log10)” value was -0.13. The value for `COc1cc(C=O)ccc1O` [Vanillin] was -0.132. Turning to `OC[C@H]1O[C@@H](Oc2cc(O)cc(/C=C/c3ccc(O[C@@H]4O[C@H](CO)[C@@H](O)[C@H](O)[C@H]4O)cc3O)c2)[C@H](O)[C@@H](O)[C@@H]1O` [Mulberroside A], the “NHEJ repair efficiency (log10)” value amounted to 0.049.

As for `O=C(O)/C=C/c1ccc(O)cc1` [P-Coumaric Acid], the “NHEJ repair efficiency (log10)” value stood at 0.1. Take `O=C(C=Cc1ccc(O)c(O)c1)O[C@H]1[C@H](O)C[C@](O)(C(=O)O)C[C@H]1OC(=O)C=Cc1ccc(O)c(O)c1` [Isochlorogenic Acid C (4,5-Di-O-Caffeoylquinic Acid)]: the “NHEJ repair efficiency (log10)” value is 0.021. The value for `CC(C)=CCC/C(C)=C/C=C/C(C)=C/C=C/C(C)=C/C=C/C=C(C)/C=C/C=C(C)/C=C/C=C(\C)CCC=C(C)C` [Lycopene] was -0.109; that for `O=c1c(O[C@@H]2O[C@H](CO)[C@@H](O)[C@H](O)[C@H]2O[C@@H]2O[C@H](CO)[C@@H](O)[C@H](O)[C@H]2O)c(-c2ccc(O)c(O)c2)oc2cc(O)cc(O)c12` [Baimaside] was 0.0574.

The record behind these values is the supplement of paper PMC7380943.
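Also: compound given one day ahead of doxycycline, which switches on I-SceI endonuclease to cut the chromosomally integrated reporter and create DSBs.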
